# HCV inh: inhibitors of hepatitis C virus infection; Potency, µM (highest dose often 41.8 µM), for the others: at the highest dose activity change, negative = inhibition, most hits filed as inhibitors; Huh7.5.1 HCVcc-Cre infection, luciferase reporter, 44 h; 3.4% of 340,000 active; AID 651820
#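 Luciferase read-out (15 sec integration) after a 15 min room-temperature substrate step quantifies HCVcc-Cre infection. Cells, 1,000 per well, had compound added 4 h post-plating, then virus at ~0.5 moi, and were cultured 44 h.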
# AMA1 RON2 block: inhibitors of Plasmodium falciparum AMA1-RON2 interaction | AlphaScreen AMA1-biotinylated RON2 peptide binding | Potency, µM (series often up to 58.2 µM), for inactives: top-dose activity change, negative = inhibition, most hits filed as inhibitors | 0.2% of 360,000 active;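 further: 0% = vehicle wells and -100% = peptide control; nearly all actives have a fitted effect of over 45% in size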
#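 AMA1 (3D7) with his tag at 25 nM final met compounds first, then biotinylated RON2 peptide at 25 nM; detection used donor plus acceptor beads, 10 µg/mL apiece, read by AlphaScreen after 30 min at room temperature.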
# AmpC inh no detg: AmpC beta-lactamase inhibition without detergent; AmpC nitrocefin hydrolysis, absorbance 480 nm, 0.0001% Triton; 0.52% of 330,000 active; P00811; Potency, µM (highest dose often 57.1 µM), for the others: at the highest dose activity change, negative = inhibition, hits mostly inhibitors; AID 485341;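 further: plate controls were no compound for no effect and no enzyme for full effect; nearly all actives have a fitted effect of over 20% in size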
# Target sequence (P00811 whole entry, looked up): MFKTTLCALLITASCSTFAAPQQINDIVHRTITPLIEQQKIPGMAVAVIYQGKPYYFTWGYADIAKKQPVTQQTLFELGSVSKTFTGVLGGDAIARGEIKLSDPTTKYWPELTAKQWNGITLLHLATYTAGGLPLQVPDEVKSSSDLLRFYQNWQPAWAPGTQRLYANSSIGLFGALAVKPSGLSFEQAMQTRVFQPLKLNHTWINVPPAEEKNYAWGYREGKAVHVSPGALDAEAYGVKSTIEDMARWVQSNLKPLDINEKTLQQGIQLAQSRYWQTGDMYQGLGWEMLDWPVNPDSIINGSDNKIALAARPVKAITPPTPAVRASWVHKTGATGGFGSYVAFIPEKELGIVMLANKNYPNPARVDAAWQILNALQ
#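 AmpC (5.3 nM in the dispensed reagent) in 20 mM phosphate pH 7.0 with 0.01% (detergent screen) or 0.0001% Triton X-100 was preincubated with compounds for 15 min at room temperature. Nitrocefin was then added from an 800 uM solution, and hydrolysis was followed at 480 nm.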
# Pf growth 48h: P. falciparum growth inhibition at 48 hours (one generation); P. falciparum luciferase growth in erythrocytes, 48 h; Potency, µM (top dose mostly 28.7 µM), for the others: at the highest dose activity change, negative = inhibition, hits mostly inhibitors; 5.9% of 310,000 active
#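 Parasite viability was followed by luminescence of a genomically integrated firefly luciferase. Cultures held 0.1% parasitemia at 2% hematocrit (final), incubated under 5% CO2 at 37 C.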
# Pf growth 96h: P. falciparum growth inhibition at 96 hour, primary screen for plastid delayed-death inhibitors | AID 504834 | Potency, µM (doses to about 28.7 µM), without a hit: at the top dose activity change, negative = inhibition, actives largely listed as inhibitors | P. falciparum luciferase reporter growth, 96 h | 6.9% of 320,000 active
#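 Plates of compound plus infected erythrocytes (2% hematocrit, 0.05% parasitemia final) incubate 96 hours, 37 C, 5% CO2. Detection reagent added; reduced luminescence from the parasites' luciferase reporter flags inhibition.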
# AmpC detergent: blocks E. coli AmpC beta-lactamase in detergent assay. AmpC hydrolysis of nitrocefin, absorbance 480 nm, 0.01% Triton. Potency, µM (titrated, usually from 114 µM), for inactives: top-dose activity change, negative = inhibition, actives largely listed as inhibitors. 0.041% of 370,000 active. AID 485294;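 further: 0% = no-compound wells and -100% = no-enzyme wells; nearly all actives have a fitted effect of over 25% in size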
#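 AmpC (5.3 nM in the dispensed reagent) in 20 mM phosphate pH 7.0 with 0.01% (detergent screen) or 0.0001% Triton X-100 was preincubated with compounds for 15 min at room temperature. Nitrocefin was then added from an 800 uM solution, and hydrolysis was followed at 480 nm.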
# The depositor's hits bear a star; ? = inconclusive; . = not tested or not shown; [ ] = dose if it differs, or a comment. Only some compounds are listed: those with a hit (about 11% of all), similar ones and a draw of the others. The call rests on the fitted dose curve; in most records, active means well fitted curve in the direction sought with a large enough effect; inconclusive means small, poorly fitted or top-dose-only effect, or another doubt; inactive means no such curve, though single readings can be large; an effect the other way counts as inactive or inconclusive. Unless noted, on the % scale 0 is the no-effect control and ±100 the full control effect; potency means the concentration at half of the fitted maximal effect.
SMILES,HCV inh,AMA1 RON2 block,AmpC inh no detg,Pf growth 48h,Pf growth 96h,AmpC detergent
Cc1ccc(C(=O)c2oc3ccccc3c2NC(=O)c2cc(=O)c3ccccc3o2)cc1,.,.,.,.,.,-6.1%
CCOC(=O)c1c(C)[nH]c(C)c1S(=O)(=O)NCC(=O)Nc1cccc(C#N)c1,.,.,.,.,.,-0.5%
CCOC(=O)C1=C(Nc2ccc(C)cc2)CC(C)(O)C(C(=O)OCC)C1c1ccccc1 (centres undefined),3.2%,-0.2%,?,11.7µM*,13.1µM*,-1.9%
CCc1ccccc1Nc1cc(C(=O)NCCCN(C)C2CCCCC2)c2ccccc2n1,.,.,.,.,.,3.2%
Cc1nnc(NC(=O)c2ccc(F)c(S(=O)(=O)N3CCOCC3)c2)s1,20.6%,3.2%,3.1%,.,.,.
COc1cc2ncc(S(=O)(=O)c3ccccc3)c(N3CCCC(C)C3)c2cc1OC (centres undefined),11.2µM*,0.0%,140.8%,?,11.0%,-8.2%
CCN1C(=NCCc2cccs2)N[C@@H](CCc2ccccc2)[C@H](C(=O)NCCc2cccs2)[C@H]1C,.,.,92.6%,1.47µM*,7.4%,-6.9%
CC1(C)Cc2c(cnn2-c2ccc(F)cc2)C(NC(=O)CCCN2CCCCC2=O)C1 (centres undefined),0.5%,-3.5%,117.2%,-24.7%,13.1µM*,-3.2%
CCC(CC)C(=O)Nc1nnc(S(=O)(=O)N2CCCc3ccccc32)s1,-2.1%,0.4%,-47.7%,-10.4%,14.7µM*,-6.7%
Nc1c2c(nc3ccn(-c4ccccc4)c(=O)c13)CCCCC2,-13.2%,-17.9%,-15.4%,?,16.5µM*,?
COc1ccc(-c2[nH]nc3c2C(c2ccc(OC(=O)N4CCOCC4)cc2)C(C#N)=C(N)O3)cc1 (centres undefined),.,-6.1%,-18.5%,0.6%,13.1µM*,2.0%
COc1cccc(C(=O)Nc2ccc(-c3nnc(-c4ccco4)o3)cc2)c1,-18.6%,0.0%,107.9%,4.65µM*,?,-0.5%
COc1ccc(Nc2nc(N)nc(CSc3n[nH]c(-c4ccccc4)n3)n2)cc1,-16.0%,-8.9%,-52.0%,?,.,-2.3%
CCOc1ccc(N2C(=O)/C(=C/c3ccco3)N(C)C2=S)cc1,6.9%,-17.5%,-38.3%,8.0%,2.08µM*,-8.7%
Cc1c(/C=N/NC(=O)c2ccccc2O)c2ccccn2c1C(=O)c1ccc(F)cc1,?,12.0%,-39.4%,8.28µM*,?,12.5%
Cc1nc2c3cccnc3nn2c(C)c1CCC(=O)NCc1ccccc1Cl,.,.,.,.,.,-8.5%
O=C(O)CC1NC(=S)N(Cc2ccccc2)C1=O (centres undefined),.,126.2%,.,.,.,.
O=C(Cn1ncn2c(cc3sccc32)c1=O)NC1CCCC1,11.3%,3.7%,0.1%,17.4%,8.28µM*,-5.1%
Cc1cc(C)cc(CN2CCC(Oc3ccc(C(=O)N4CCCC4)cc3)CC2)c1,-17.1%,0.0%,167.1%,11.7µM*,-19.4%,?
Cc1ccc(CN2C(=O)C3(c4ccccc42)N(c2cccc(F)c2)C(=O)CS3(=O)=O)cc1 (centres undefined),.,.,.,.,.,-3.2%
Cc1ccc(C2=NN=C(NC(=O)CSc3nnc4c5ccccc5n(C)c4n3)SC2)cc1,?,-3.2%[2.32 µM],23.9%,3.29µM*,18.2%,?
COc1ccc(CNC(=O)c2ccc(-c3nc(CSc4ccccc4)c(C)o3)cc2)cc1,.,.,.,.,.,0.8%
O=[N+]([O-])c1ccc(N/N=C/c2ccc[nH]2)cc1,1µM*,-17.3%,?,-23.0%,?,23.1%
COc1ccccc1Nc1nc(-c2sc(N)nc2C)cs1,-15.5%,78.3%,-38.2%,-21.9%,?,-14.8%
O=C(Nc1ccc(Cl)c(Cl)c1)N(Cc1cccnc1)Cc1ccco1,?,-0.4%,-3.9%,-5.7%,4.2%,8.0%
SMILES,HCV inh,AMA1 RON2 block,AmpC inh no detg,Pf growth 48h,Pf growth 96h,AmpC detergent
COc1ccc(OC)c(-n2c(SCC(=O)N3CCc4ccccc43)nc3c(c2=O)SCC3)c1,4.5%,-5.7%,-26.6%,?,2.33µM*,-4.5%
CCOc1ccc(NC(=O)CN(C)C(=O)COc2cccc3c2OC(C)(C)C3)cc1OCC,?,0.0%,103.1%,13.1µM*,?,-6.9%
O=C(NCCN1CCOCC1)c1cc(-c2ccc(Cl)s2)nc2ccccc12,-0.5%,-5.5%,12.8%,9.4%,11.9%,-11.9%
COC(=O)c1ccc(Cn2c(=O)cc(C(F)(F)F)c3c(C)nn(C)c32)cc1,.,.,.,.,.,-6.1%
CC(C)C[C@@H](CSc1ccccc1)N1CCN(C)CCC1=O,3.0%,-2.6%,29.5%,21.4%,-29.3%,-9.6%
COCCNc1cc(C)nc2c(-c3ccccc3OC)c(C)nn12,?,0.8%,-1.7%,-2.1%,2.33µM*,-5.7%
CCOc1ccc(-c2cnc(NCc3cccc4ccccc34)n2CCOC)cc1,10µM*,?,-0.9%,?,-105.5%,3.9%
CCN1C(=O)[C@@H]2[C@H](C1=O)[C@@H]1C(=O)Nc3ccccc3C(=O)N1[C@@H]2c1cccc(OC)c1,-2.5%,-3.4%,-25.4%,-6.8%,22.8%,?
O=C(CC1CC2CCC1C2)N1CCN(S(=O)(=O)c2ccccc2C(F)(F)F)CC1 (centres undefined),?,-3.5%,52.4%,11.7µM*,?,-2.2%
CC1(C)Cc2c(sc3c2c(=N)n(Cc2ccco2)c(=O)n3Cc2ccc(Cl)cc2)CO1,?,-5.7%,14.5%,5.22µM*,10.4µM*,-8.6%
CCOCCc1nn2c(=O)cc(COC(=O)CNC(=O)c3cccc(C)c3)nc2s1,.,.,.,.,.,12.5%
O=C(Nc1ccc(F)c(Cl)c1)C1CCN(S(=O)(=O)c2ccc3[nH]c(=O)ccc3c2)CC1,.,.,.,.,.,4.7%
Cc1ccc(-c2nc(CSCC(=O)NCC3CCCO3)c(C)o2)cc1 (centres undefined),-24.0%,-2.6%,45.8%,19.1%,?,-7.0%
O=C1CN(C(=O)COc2ccc(Cl)cc2)C(c2ccc(F)cc2)c2cc(Br)ccc2N1 (centres undefined),.,.,.,.,.,6.9%
Cc1ccc(C(=O)c2oc3ccccc3c2NC(=O)c2cc(-c3ccccc3)on2)cc1,.,.,.,.,.,5.7%
CCCCSc1nnc(CNC(=O)C23CC4CC(CC(C4)C2)C3)n1Cc1ccccc1,?,-0.9%,96.1%,13.1µM*,?,-8.6%
CCOC(=O)c1cc(NC(=O)c2ccccc2)c(=O)n2c1oc1ccc(Cl)cc12,.,.,.,.,.,20.7%
